rCAG binder = r(CAG) repeat RNA binding; TO-PRO-1 dye displacement fluorescence; inhibition, % at 3 µM; 370,000 compounds, 1.3% hits; AID 651821;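 active means inhibition above the plate cutoff, the mean of all test compounds on that plate plus 3 SD, cut at about 35% in these data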;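 further: 0% = DMSO alone and 100% = 100 µM mitoxantrone as full dye displacement; higher means more dye released from RNA so lower well fluorescence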
MsrA inh = inhibits bovine methionine sulfoxide reductase A; purified bovine MsrA, absorbance read-out; inhibition, % at 15.5 µM; 360,000 compounds, 0.75% hits; in the data active means inhibition above about 4.5%;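 further: 0% = vehicle wells with enzyme and 100% = reference inhibitor wells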
PG9 Ab binder = binds the HIV-1 gp120 antibody PG9; TR-FRET gp120-PG9 antibody binding; inhibition, % at 6.7 µM; 360,000 compounds, 0.43% hits; AID 624416; in the data active means inhibition above about 8.5%
MsrA act = activators of bovine methionine sulfoxide reductase A; purified bovine MsrA, absorbance read-out; activation, % at 10.6 µM; 360,000 compounds, 0.3% hits; in the data active means activation above about 7.5%;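 further: 0% = vehicle and 100% = reference activator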
sPLA2-III inh = Inhibits HGIII-sPLA2 liposome hydrolysis, primary screen; Q9NZ20; QFRET BODIPY PC-A2 liposome hydrolysis, fluorescence; inhibition, % at 12.2 µM; 370,000 compounds, 0.56% hits; AID 743126;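 active means inhibition above mean plus 3 SD of compounds lying within the high and low control bounds, cut at about 19% in these data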;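 further: 0% = median of test compound wells and 100% = no enzyme DMSO wells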
Target sequence (Q9NZ20 whole entry, looked up): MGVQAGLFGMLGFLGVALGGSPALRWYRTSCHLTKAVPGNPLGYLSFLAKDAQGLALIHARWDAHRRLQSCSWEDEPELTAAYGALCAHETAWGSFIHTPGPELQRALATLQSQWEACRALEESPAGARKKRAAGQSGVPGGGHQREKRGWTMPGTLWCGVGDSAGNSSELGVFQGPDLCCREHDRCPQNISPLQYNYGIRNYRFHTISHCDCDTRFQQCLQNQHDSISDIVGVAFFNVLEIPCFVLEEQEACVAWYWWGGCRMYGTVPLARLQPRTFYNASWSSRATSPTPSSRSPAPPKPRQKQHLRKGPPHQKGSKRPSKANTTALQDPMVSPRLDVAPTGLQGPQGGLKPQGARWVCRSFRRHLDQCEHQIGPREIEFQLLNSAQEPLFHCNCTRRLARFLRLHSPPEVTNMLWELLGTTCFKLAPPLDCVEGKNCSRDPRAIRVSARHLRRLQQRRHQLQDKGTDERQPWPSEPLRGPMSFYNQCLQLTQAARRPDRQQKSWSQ
rCAG binder conf = r(CAG) RNA repeat binding, confirmation; 4,300 compounds, 70% hits; inhibition, % at 3 µM; AID 652065; shares compounds with rCAG binder; TO-PRO-1 dye displacement fluorescence;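 active means inhibition above a per-plate cutoff, the mean inhibition of sample wells plus 3 SD, cut at about 35% in these data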;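 further: loss of TO-PRO-1 fluorescence as compound displaces dye from 1x1 AA loop RNA; 0% = DMSO only wells and 100% = 100 µM mitoxantrone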
DNA CAG counter = counter-screen for rCAG RNA binders: DNA CAG dye complex inhibitors; d(CAG) DNA oligo TO-PRO-1 dye displacement, fluorescence; 4,300 compounds, 94% hits; shares compounds with rCAG binder; inhibition, % at 3 µM; AID 652068;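 active means inhibition above its plate's cutoff, the mean test-well inhibition plus 3 SD, cut at about 4.8% in these data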;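 further: 0% = DNA dye mix with DMSO and 100% = 100 µM mitoxantrone; hits displace the dye from DNA and so lower well fluorescence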
* hit, by the source's call; nt = no result given. The list is not random: actives were taken first. Their share in the collection is about 3.2%.

SMILES	rCAG binder	MsrA inh	PG9 Ab binder	MsrA act	sPLA2-III inh	rCAG binder conf	DNA CAG counter
CCOc1ccc(C(=O)N[C@H](C(=O)Nc2ccc(S(=O)(=O)Nc3nccs3)cc2)C(C)C)cc1	47*	-1	-2	-2	-46	46*	15*
O=[N+]([O-])c1ccc(-c2nc3ccc([N+](=O)[O-])cc3[nH]2)cc1	5	1	-1	-8	-6	nt	nt
O=C(CCl)NCCN1C(=O)S/C(=C\c2cccnc2)C1=O	11	3	1	-9	6	nt	nt
O=C(NC1=N[C@@]2(C=C3CCCCC3n3c(=O)n(-c4ccccc4)c(=O)n32)[C@H](Cc2ccccc2)N1Cc1ccccc1)c1ccccc1 (stereo not given in full)	56*	nt	nt	nt	-12	53*	20*
Cc1ccccc1OCC(=O)Nc1ccc(C(=O)Nc2ccccc2C(=O)O)cc1	49*	-2	0	-3	-14	73*	37*
Cc1ccc(S(=O)(=O)N2[C@@H](c3ccccc3)C(C(=O)O)=CC[C@H]2c2ccc(C(C)C)cc2)cc1	81*	0	0	-2	-43	78*	41*
O=C(O)c1cccc(NC(=S)N/N=C/c2ccccc2OCc2ccc(Br)cc2)c1	80*	2	-2	2	1	85*	55*
N#Cc1c(-c2ccccc2)nc(SCC(=O)Nc2ccccc2F)[nH]c1=O	44*	1	3	-2	-16	32	8.2*
Cc1cc(=O)oc2c3c(cc(OCC(=O)NC(Cc4ccc(Cl)cc4)C(=O)O)c12)OC(C)(C)CC3 (stereo not given)	46*	1	1	-2	-18	53*	17*
O[C@H](COc1cccc(F)c1)CN1CCC(C(O)(c2ccccc2)c2ccccc2)CC1	0	nt	nt	nt	-20	nt	nt
O=C(Cc1ccc([N+](=O)[O-])cc1)NNC(=O)c1cccs1	55*	-2	-1	0	3	1	0
COc1ccccc1NC(=O)c1ccccc1NS(=O)(=O)c1cccs1	37*	1	0	0	-16	27	5.3*
COc1cc2c(oc(=O)c3cc(C)cc(OC)c32)c2c(C3OC(C)C(O)C(C)(O)C3O)ccc(O)c12 (stereo not given)	52*	0	-4	-7	-2	13	6.9*
O=S(=O)(Nc1nc(CN2CCOCC2)nc2sc3c(c12)CCCC3)c1cc(F)ccc1F	50*	0	1	2	-15	38*	9.6*
O=S1(=O)N[C@@H](Cc2ccccc2)COc2cc(N3CCC[C@@H]3CO)ccc21	4	-1	-1	-3	-8	nt	nt
O=C(/C=C/c1ccc([N+](=O)[O-])cc1)Nc1cccc(C(=O)Nc2ccccc2C(=O)O)c1	44*	0	1	-12	-17	83*	50*
O=C(NCC1COc2ccccc2O1)c1ccc(NC(=O)c2cccc(F)c2F)cc1 (stereo not given)	2	nt	nt	nt	6	nt	nt
Cc1ccc(OCC(=O)c2cc(C)n(Cc3cccs3)c2C)c([N+](=O)[O-])n1	0	2	0	-2	1	nt	nt
O=C(O)COc1ccccc1/C=C1\C(=O)Nc2ccc(Br)cc21	43*	1	-3	-1	-38	26	5.7*
COc1ccc(NS(=O)(=O)c2cccc(C(=O)NNC(=O)c3ccc(NC(C)=O)cc3)c2)cc1	5	0	2	-2	-13	nt	nt
CCS(=O)(=O)Nc1cccc(C2=NN(C(=O)c3ccco3)C(c3ccco3)C2)c1 (stereo not given)	15	3	-1	-3	-10	nt	nt
CN(C(=O)[C@@H]1CC=C[C@@H]2CCN(C3CCCCC3)C(=O)[C@@H]21)c1ccccc1	nt	nt	nt	nt	4	nt	nt
O=C(NCC(c1ccco1)N1CCCC1)c1ccccc1F (stereo not given)	0	0	1	-1	-3	nt	nt
O=C(CSc1nnc(-c2cccs2)o1)c1cccc([N+](=O)[O-])c1	4	nt	nt	nt	-42	nt	nt
COC(=O)C1CN(Cc2ccc(F)cc2)CCS(=O)(=O)N1Cc1cn(Cc2ccc(F)cc2)nn1 (stereo not given)	1	nt	nt	nt	-8	nt	nt
SMILES	rCAG binder	MsrA inh	PG9 Ab binder	MsrA act	sPLA2-III inh	rCAG binder conf	DNA CAG counter
CCOc1cc(/C=C(/NC(C)=O)C(=O)O)cc(Cl)c1OCc1cccc(Br)c1	44*	0	1	1	-14	33	5.5*
Cc1ccc(F)c(S(=O)(=O)NC(=O)C2(C)CCN2C(=O)C2(c3ccc(Cl)cc3)CCC2)c1 (stereo not given)	36*	0	-2	-1	-15	63*	24*
CC(=O)Nc1ccc(-c2ccnc3c2CC(C(=O)Nc2cccnc2)O3)cc1 (stereo not given)	2	-1	-2	-3	-2	nt	nt
O=C(CSc1nnc(SCc2cccc3ccccc23)s1)Nc1ccc(C(=O)O)cc1	67*	-2	-3	1	-33	68*	30*
CCCCC[C@@H]1C=C(C(=O)O)[C@H](c2ccc(Cl)c(Cl)c2)N1S(=O)(=O)c1ccc(C)cc1	85*	0	-1	-2	-60	87*	53*
O=C(Nc1cccc(Cl)c1)Nc1nc(-c2ccccc2)cs1	50*	2	-1	-4	2	21	20*
COc1ccc(NS(=O)(=O)c2ccc(O)c(NC(=O)c3ccc(S(=O)(=O)N4CCCCCC4)cc3)c2)cc1	68*	0	-3	-5	-56	78*	39*
C#CCNC(=O)C[C@H]1C[C@@]2(C(=O)OC)C(=C[C@H](C(C)(C)C)O[C@@H]2C)N(Cc2ccco2)C1=O	-2	nt	nt	nt	-2	nt	nt
CC(=O)O[C@H]1CC[C@@]2(C)C(=CC[C@H]3[C@@H]4CC[C@H](C(C)=O)[C@@]4(C)CC[C@@H]32)C1	2	-1	1	-1	4	nt	nt
C/C(=N\NC(=O)c1cc(O)ccc1O)c1cccc(NC(=O)c2cccc(Cl)c2)c1	45*	1	-5	-4	16	22	8.4*
Cc1ccc2c(c1)C1CS(=O)(=O)N(Cc3ccc(F)cc3)CN1C2 (stereo not given)	5	nt	nt	nt	2	nt	nt
COC(=O)[C@]12C[C@H](CC(=O)NCc3ccc(OC)c(OC)c3)C(=O)N(Cc3ccc(Cl)cc3Cl)C1=C[C@H](COCc1ccccc1)O[C@@H]2C	9	nt	nt	nt	-20	nt	nt
COc1cc(C2Nc3cccc4cccc(c34)N2)ccc1O	53*	4	-3	-8	-2	48*	26*
CCOC(=O)c1c(NC(=O)C2C3C=CC(C3)C2(C)C(=O)O)sc2c1CCCC2 (stereo not given)	43*	2	2	-3	-7	46*	15*
O=C(N/N=C/c1ccccc1C(=O)O)c1cc(-c2ccc3c4c(cccc24)CC3)n[nH]1	58*	0	-2	-4	-15	62*	24*
O=C(Nc1ccccc1C(=O)Nc1ccccc1C(=O)O)c1ccccc1	73*	1	1	0	-42	66*	26*
CC(=O)c1ccc(NC(=O)c2ccc3nc(-c4ccco4)c(-c4ccco4)nc3c2)cc1	nt	nt	nt	-5	nt	nt	nt
O=C(NN1C(=O)/C(=C/C=C/c2ccco2)SC1=S)c1ccccc1O	94*	1	-3	-6	-3	93*	77*
